Source: the supplement of paper PMC6555819

What was measured:
Assay in all cases: PBM binding z-score (relative to random genomic background probes); higher = stronger binding; sequences stand for … in GC…GCGATTGACAGCGTAGAATGAAGG
[1] = system: FXR:RXRa (NR concentration 270 nM, RXRa partner concentration 90 nM)
In short: (§1)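 Probes were double-stranded and carried 34-nt variable regions with direct-repeat seeds, single-nucleotide variants, half-site ablations and random human genomic background sequences, printed on custom Agilent 4×180K protein-binding microarrays. Arrays were incubated 1 h with ligand-free nuclear receptor dimers in PBS pH 7.4, 2% milk, 0.02% Triton X-100, 1 mM DTT, 0.2 mg/mL BSA and 0.4 mg/ml salmon testes DNA. Antibodies against each partner (one per run) detected binding, and scanned fluorescence was regression-normalized. Binding z-scores use the random background probes as reference.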

[2] = system: LXRa:RXRa (NR concentration 270 nM, RXRa partner concentration 90 nM)
In short: as §1

[3] = system: LXRa homodimer (NR concentration 270 nM)
In short: as §1

[4] = system: LXRb:RXRa (NR concentration 270 nM, RXRa partner concentration 90 nM)
In short: as §1

[5] = system: LXRb homodimer (NR concentration 270 nM)
In short: as §1

[6] = system: PPARa:RXRa (NR concentration 270 nM, RXRa partner concentration 90 nM)
In short: as §1

[7] = system: PPARg:RXRa (NR concentration 180 nM, RXRa partner concentration 90 nM)
In short: as §1

[8] = system: PPARg:RXRa 270nM:90nM, anti-RXR (NR concentration 270 nM, RXRa partner concentration 90 nM)
In short: as §1

[9] = system: PPARg:RXRa 30nM:10nM, anti-RXR (NR concentration 30 nM, RXRa partner concentration 10 nM)
In short: as §1

[10] = system: PPARg:RXRa 90nM:30nM, anti-RXR (NR concentration 90 nM, RXRa partner concentration 30 nM)
In short: as §1

[11] = system: PPARg:RXRa DBDmut IVT, anti-RXR (DBD mutation: RXRa K156A/R161A, NR concentration 270 nM, RXRa partner concentration 90 nM)
In short: as §1

[12] = system: PPARg:RXRa IVT, anti-PPARg (NR concentration 270 nM, RXRa partner concentration 90 nM)
In short: as §1

[13] = system: PPARg DBDmut:RXRa IVT, anti-PPARg (DBD mutation: PPARg1 K132A/R137A, NR concentration 270 nM, RXRa partner concentration 90 nM)
In short: as §1

[14] = system: PPARg DBDmut IVT, anti-PPARg (DBD mutation: PPARg1 K132A/R137A, NR concentration 270 nM)
In short: as §1

[15] = system: PPARg homodimer (NR concentration 180 nM)
In short: as §1

[16] = system: PXR:RXRa (NR concentration 270 nM, RXRa partner concentration 90 nM)
In short: as §1

[17] = system: PXR homodimer (NR concentration 270 nM)
In short: as §1

[18] = system: RARa:RXR (NR concentration 270 nM, RXRa partner concentration 90 nM)
In short: as §1

[19] = system: RARa homodimer (NR concentration 270 nM)
In short: as §1

[20] = system: RARb:RXRa (NR concentration 270 nM, RXRa partner concentration 90 nM)
In short: as §1

Sequence	PBM binding z-score [1]	PBM binding z-score [2]	PBM binding z-score [3]	PBM binding z-score [4]	PBM binding z-score [5]	PBM binding z-score [6]	PBM binding z-score [7]	PBM binding z-score [8]	PBM binding z-score [9]	PBM binding z-score [10]	PBM binding z-score [11]	PBM binding z-score [12]	PBM binding z-score [13]	PBM binding z-score [14]	PBM binding z-score [15]	PBM binding z-score [16]	PBM binding z-score [17]	PBM binding z-score [18]	PBM binding z-score [19]	PBM binding z-score [20]
CCTCGGAGGACAACAGCAGGTCAGAGCTGCCAGA	0.202	0.89	0.459	0.176	-0.75	0.561	0.1	-0.313	-0.784	-0.736	0.0913	-0.0313	-0.897	-1.32	0.749	0.458	-0.253	0.722	0.0209	2.04
TATACAGCGTCAAAGGCCAGAGTACGAATGTCGA	-0.579	-0.473	-0.358	-0.616	-0.382	0.0937	1.16	1.62	0.56	1.13	-0.701	0.258	-0.154	0.515	-0.844	-0.442	-0.0905	-0.513	-0.705	0.524
CGTCAAGGTTCAACTAAGGTAACGTAAAGCACGC	5.26	4.66	1.12	2.96	0.335	4.18	2.49	2.73	0.464	1.82	-0.0468	0.857	-0.137	-0.827	1.13	3.96	0.241	3.05	0.652	3.14
GCTCGGAGGAAAAGGTCAGAGCTTTGTCCGTAGA	2.6	3.37	0.256	2.58	-0.596	3.83	2.82	4.46	1.36	4.22	-0.0327	1.11	-1.39	-0.963	1.55	2.93	-0.551	3.96	0.159	3.95
CCATACAGGTGAAAGGTAACTCAGTCTGGTACGC	0.917	0.86	0.0219	1.34	0.147	4.47	7.97	7.64	6.75	8.48	4.44	4.52	0.453	0.514	1.27	1.12	0.206	1.99	0.894	1.44
CCTATTGGGCCAAAAAGGTCATTGATGCCGATAA	3.69	4.37	2.45	4.04	0.266	4.6	2.25	3.39	0.941	2.81	1.89	2.64	0.177	-0.558	2.26	4.74	2.45	4.98	1.26	3.79
TCTCGGAGGACACGAAAGGTCGGAGCTCGACATC	1.02	1.14	-0.0519	0.48	-0.636	1.51	0.269	1.36	1.93	1.73	1.24	0.486	-0.405	-0.523	0.582	1.38	-0.652	1.61	-0.809	2.56
CCTATTTGTTGACCATAAGGGCAACCGAAGCTCG	0.863	0.511	0.84	0.696	1.12	0.847	0.437	0.529	0.245	0.342	0.427	0.84	0.694	0.679	1.94	1.09	0.998	1.35	1.45	1.72
ATCGAAAGGTCGTGAGGTGAGTCTACAGAAAGGC	4.96	3.75	0.0112	3.17	0.35	4.99	3.79	4.19	1.17	2.92	0.266	2.6	0.998	0.581	1.51	2.97	-0.0415	3.84	0.605	3.87
CATACAGGGGCAGCTAGGCCAGAGTAGGGACGGC	-0.362	-0.459	-0.661	-0.557	-0.608	-0.483	0.23	-0.457	-0.311	-0.744	-0.41	0.399	-0.422	-0.72	-0.555	-0.802	-0.878	-0.828	0.188	1.17
GATACAGGGTCATGGCCAGAGTACGCGTATTGAT	6.5	4.72	-0.00415	3.79	-0.283	5.65	6.02	6.38	2.73	4.67	3.28	4.13	0.893	-0.182	1.88	4.2	-0.295	5.43	0.00513	4.31
CCTCCTGGGCCATCAGGTCATTGATATCAACGTT	1.24	0.991	0.788	1.31	0.0311	1.73	0.38	1.29	-0.255	0.67	0.202	1.81	-1.18	-0.736	0.643	1.34	0.852	2.16	-0.969	1.99
TCATATAGGTAAAAGGTGAAAGTCGGTGTGGTAA	1.8	2.29	0.452	2.29	0.0331	5.57	9.43	8.85	10.3	10.2	5.72	5.59	2.1	0.745	2.06	2.17	0.508	3.73	2.49	2.22
CCTCGGAGGCCAGAAGGTCAGAGCTGTCCGCTTT	1.46	1.39	-0.337	0.993	-0.99	1.97	-0.665	1.19	-0.826	0.521	-0.00859	-0.274	-1.71	-1.89	0.843	1.32	-0.625	2.12	-0.274	2.98
